Among the data in ChEMBL document CHEMBL4513216, “Probing the Open Global Health Chemical Diversity Library for Multistage-Active Starting Points for Next-Generation Antimalarials” (ACS Infect Dis, 2020) are INHIBITION values, retold here.

SMILES strings stand for the structures. About 2,700 (4%) of roughly 68,000 compounds showed an effect of 50% or more. The list comes from a sample in which strong results are over-represented; it also holds similar structures and randomly drawn compounds.

For this test, the system named is Plasmodium berghei. The experiment in a line: Screen against P. berghei liver stage (PbLuc), transformed with Luciferase, at 2uM. It counts as functional, HepG2. The conditions noted are these: tested at 2 uM.
For the compound `O=C(c1cnc(COc2ccccc2)nc1O)N1CCC(F)(F)CC1`, the INHIBITION is 10.91%.
For the compound `O=C(CCc1ccc2c(c1)OCO2)N1CCCC(n2cccn2)C1` (centres undefined), the INHIBITION was -29.38%.
Under `Cn1cc(CN2CCO[C@@H]3CN(Cc4ccoc4)C[C@@H]3C2)cn1` stands -0.35%; under `O=C(c1ccoc1)N1CCC2(C1)CN(c1ncccn1)C2`, 25.43%.
The result for `NCc1cn(CC2CCCN(C(=O)NCCc3ccc(F)cc3)C2)nn1` (centres undefined) reads 62.51%; that for `Cc1cc(NCCO)nc(-c2ccccc2O)n1`, -4.81%; that for `Cc1nc(C(NS(=O)(=O)N(C)C)c2ccccc2F)no1` (centres undefined), -1.56%.
Under `c1cncc(O[C@H]2CC[C@H]3[C@H]2OCCN3C2CCCC2)c1` stands -74.01%; under `O=C(Cc1ccc2c(c1)CCO2)N1CCCC(n2cccn2)C1` (centres undefined), 52.52%.
Turning to `CCn1c(Cn2cncn2)nnc1C1CCN(CC2[C@H]3CNC[C@@H]23)CC1` (some centres undefined), the INHIBITION was determined as -11.68%.
The result for `CNS(=O)(=O)c1ccc(CNC(=O)c2cccc(C)n2)cc1` reads -9.17%; that for `CC(C)Nc1nc2c(c(N(C)C)n1)CCN(Cc1nccn1C)CC2`, 28.11%.
Take `Cc1cnn(C2CCCN(C(=O)c3ccc(NC4CC4)nc3)C2)c1` (centres undefined): the INHIBITION is listed as 72.31%.
For the compound `Cc1noc(C(C)N2CCN(CCOCC(F)(F)F)CC2)n1` (centres undefined), the INHIBITION is given as 36.95%.
The result for `CCN1C(=O)C(c2ccccc2)CC12CCN(Cc1cccnc1)CC2` (centres undefined) reads 52.36%; that for `O=C(CCN1CCC(C(=O)c2cc(F)ccc2F)CC1)NC1CCCC1`, 64.9%.
Under `COCCN1C[C@@H](C)[C@@]2(COCCN(C(=O)c3cccs3)C2)C1` stands -3.19%; under `CC(C)c1nnc2n1CCN(C(=O)c1cc3cc(F)ccc3[nH]1)C2`, 31.57%.
Under `CC(=O)N1CCOC2(CCN(C(=O)c3cnoc3C)CC2)C1` stands -21.09%; under `c1cc(-c2noc([C@@H]3CCCN3C3CCC3)n2)cc(N2CCCC2)n1`, 23.81%; under `O=C(Cc1ccncc1)N(CCO)CCSc1ccc(Cl)cc1`, 47.2%.
With `CC(C(=O)N1CCC(Nc2cccnn2)CC1)n1cccn1` (centres undefined), the INHIBITION is on record as 9.17%.
The result for `Cc1cnc(CN2CCCC(c3nc4ccccc4n3C(C)C)C2)o1` (centres undefined) reads 37.77%; that for `COCCN(Cc1ccc(C)o1)C(=O)Nc1nnc(C(F)F)s1`, -44.8%.
The result for `CCc1n[nH]c(C2CN(C(=O)c3cscn3)CCO2)n1` (centres undefined) reads -34.61%.
Under `O=C(O)c1ccccc1-n1cnc(CN2CCc3ccccc3C2)c1` stands 51.03%; under `CCc1nn(-c2cc(Oc3cc(C)ccc3C)nc(C)n2)c(N)c1C#N`, 16.91%.
For `COc1cccc(CN(C)Cc2cc(C#N)ccc2F)c1OC`, the INHIBITION was determined as 56.49%.
Under `COc1ccccc1OC1(C(=O)O)CCN(c2nc(C)cnc2C)CC1` stands 33.9%; under `Cc1ccc(CNCC2Cn3nnc(-c4cccc(F)c4)c3CO2)o1` (centres undefined), -17.26%.
Under `Cc1ccc(C(=O)N2C[C@H]3CNC[C@H]3C2)cn1` stands -53.62%; under `O=C(NCC1CCOC1)c1csc(Cc2ccccc2)n1` (centres undefined), 28.14%.
Turning to `O=C(CCCOCc1ccccc1)N1CCCC1c1ccccn1` (centres undefined), the INHIBITION is 28.51%.
Under `CCn1cnnc1CNC(=O)N1CCC(CN2CCCCCC2)CC1` stands 27.47%; under `COC(=O)[C@H](C)NC(=O)Cc1c(C)nc2c(c1C)c(=O)[nH]n2C`, -7.03%; under `NC(=O)CCn1cc(CNCCCc2ccncc2)c2ccccc21`, 3.49%.
For `CN1CCN(C(=O)C2CCN(c3cccnn3)CC2)CC1`, the INHIBITION amounted to 54.49%.
For `Cc1cccc2[nH]cc(CC(=O)N3CCC(Nc4cccnn4)CC3)c12`, the INHIBITION is given as 64.16%.
Under `CCOCCNC1(c2ccc(Cl)cc2)CCOCC1` stands 32.26%.
Under `COc1cccc(-c2noc(-c3ccc(NCC4CC4)nc3)n2)c1OC` stands -57.64%; under `Fc1ccc(CN2CC[C@H]3O[C@@H](COCC4CCOCC4)CC[C@H]32)cc1`, 32.31%.
With `O=C(CCc1ccco1)Nc1cc(C(F)(F)F)c[nH]c1=O`, the INHIBITION worked out at 19.35%.
The result for `Cc1nc(CC(=O)N2CCCCC2Cn2cccn2)cs1` (centres undefined) reads 60.64%.
The result for `CC(C)OCCOCc1cccc(NC(=O)NCCn2ccnc2)c1` reads 3.85%; that for `COCC(NC(=O)c1cc(NC(C)=O)ccc1Cl)c1ccnn1C` (centres undefined), 21.97%; that for `Cc1nc(-c2cnn(C)c2)sc1C(=O)NCc1cccc(CN(C)C)c1`, -6.4%.
The result for `Cc1cnn(CC2CCCCN2CC(=O)Nc2nncs2)c1` (centres undefined) reads 23.65%; that for `O=C1OCCN1CCc1nc(-c2cc3c4c(c2)CC(=O)N4CCC3)cs1`, 78.51%; that for `CC1CCc2nc(O)c(C(=O)NCCN(C)C)cc2C1` (centres undefined), 27.24%.
Consider `c1cnn(C[C@@H]2C[C@@H]3CN(CC4CC4)CC[C@@H]3N2c2nccs2)c1`, for which the INHIBITION is recorded as -11.68%.
The result for `CCN1Cc2cc(F)ccc2N(C(C)=O)CCC1=O` reads -10.65%.
Under `CN(C)c1nccc(N2CCO[C@H]3CN(Cc4ccsc4)C[C@H]32)n1` stands -33.63%; under `CCc1ncc2c(n1)CN(C(C)C(=O)N1CCOCC1)CC2` (centres undefined), 1.42%; under `O=C(CNC(=O)c1c(F)cccc1Cl)Nc1ccc(F)cn1`, 67.28%.
Under `Cc1nc(N2CCOCC2)nc2c1CCN(Cc1nccn1C)CC2` stands 13.25%; under `Cc1cc(C)nc(C2CCN(C(=O)CCn3ncc4ccccc43)C2)n1` (centres undefined), 30.73%.
As to `Cc1nc(C(C)C)ncc1C(=O)N1CCCC(N2CCCC2)C1` (centres undefined), the INHIBITION amounted to 11.44%.
The result for `COc1ccc(C(C(=O)O)N2CCC(O)(c3cccnc3)CC2)cc1Cl` (centres undefined) reads 55.39%; that for `Cc1nc(CN2C[C@@H](CN3CCOCC3)[C@@H](CO)C2)c2ccccn12`, 25.81%; that for `Nc1c(N2CCOCC2)ncnc1N1CCOCC1`, -18.65%.
Under `Cc1cc(C(=O)NCCCn2nccc2C2CC2)c(=O)[nH]c1C` stands 49.45%.
Consider `CCNC(=O)NC1CN(Cc2ccncc2Cl)C[C@@H]1OC` (some centres undefined), for which the INHIBITION is -0.98%.
For `COCCC1(CO)CCCN(Cc2ccc(C(F)(F)F)nc2)C1` (centres undefined), the INHIBITION is given as 26.66%.
Under `CC(NC1CCSCC1)c1ccccc1-n1cccn1` (centres undefined) stands 27.52%; under `COc1ccsc1C(=O)NC1CCN(c2cccc(F)c2)CC1`, -11.07%; under `O=C(C1=CCCC1)N1C[C@@H]2COC[C@]2(COCC2CC2)C1`, 24.23%.
Under `CN(Cc1nnc(C2CC2)n1C)C1CCN(CCc2ccncc2)C1` (centres undefined) stands -0.45%; under `Cc1nnc2n1CCN(C(C(=O)N1CCCCC1)c1ccccc1)C2` (centres undefined), -40.65%; under `CCc1noc(C(C)N(C)CC(=O)Nc2cccc(C)c2C)n1` (centres undefined), 1.73%.
Under `CC(NCC1CCN(CCO)CC1)c1ccc(Cl)cc1` (centres undefined) stands 56.49%; under `CN(Cc1cccc(C(N)=O)c1)CC1CCCN1c1cccnn1` (centres undefined), 15.67%.
Take `COC(=O)C1CCCN1CC(=O)NCc1ccc(OCC(N)=O)cc1` (centres undefined): the INHIBITION is reported as -6.33%.
On to `Cc1nnsc1CN(C)Cc1ccc(C(=O)Nc2sccc2C#N)cc1`, for which the INHIBITION worked out at 67.28%.
Under `CN(CCc1cccs1)C(=O)Nc1ccc2c(c1)C(=O)N(C)CC2` stands 5.28%; under `CC(C)C(=O)N1CCC2(CCCN(CCOc3ccccc3)C2)C1` (centres undefined), 21.89%; under `COC(=O)C1CCN(C(=O)c2nnc3ccc(Cl)cc3n2)CC1`, 24.52%.
In the case of `c1cnc(N2CCCC(c3cc4cccnc4[nH]3)C2)nc1` (centres undefined), the INHIBITION is 14.47%.
The result for `C[C@@H](NC(=O)c1cnccn1)c1c(-c2ccc(F)cc2)noc1C(=O)O` reads 34.79%; that for `CN(Cc1ccc(F)cc1)C(=O)CN1CCCC(Cn2cncn2)C1` (centres undefined), 2.08%; that for `CC(=O)N1CCC(c2cnc(-c3c(C)nn(C)c3C)cn2)CC1`, 34.06%.
Regarding `COCCNC(=O)C1CN(Cc2csc(C)n2)Cc2ccnn2C1` (centres undefined), the INHIBITION is reported as 47.54%.
The result for `CCS(=O)(=O)N1C[C@H]2CN(c3cnn(C)c3)C(=O)[C@H]2C1` reads -33.15%.
Under `N#Cc1ccc(SCCC(=O)O)cc1` stands 1.8%; under `CCn1nc(C)c2c1cnn2CCNS(=O)(=O)Cc1ccccc1`, 16.97%; under `O=C(c1nc2sccn2c1-c1ncc[nH]1)N1CCCCC1`, -1.65%.
Turning to `COCCOC(=O)N1CCC(c2nccn2CC2CC2)CC1`, the INHIBITION is -1.87%.
Under `CCO[C@@H]1CCN(C(=O)c2ccnnc2)[C@@H]1Cc1cnn(C)c1` stands 18.15%.
The result for `O=C(COc1cccc2c1CCC2=O)NCc1ccccc1Cl` reads -21.15%; that for `CC(C)N(Cc1cccnc1)C(=O)CCSc1ccc(C#N)cc1`, 16.72%; that for `O=C(NCCCc1cccs1)N1CCCCC1CCO` (centres undefined), 39.97%.
Under `CC(C)(C)NC(=O)CNc1ncc(Br)cn1` stands -20.72%.
For `O=C1CO[C@H]2CN(S(=O)(=O)c3ccccc3)C[C@H]2N1c1ccccc1`, the INHIBITION is on record as 53.27%.
Consider `CCOCC1CN(Cc2ccco2)Cc2nccn2C1` (centres undefined), for which the INHIBITION amounted to -7.76%.
The result for `O=C(c1cccn1Cc1cccs1)N1CCSCC1` reads 69.49%; that for `CNC(=O)[C@H]1C[C@H]2CN(Cc3cccc(C)c3)C[C@@H]1O2`, 14.09%.
The result for `Cc1ccc(C)n1-c1ccc(C(=O)NCCNc2ncccn2)cc1` reads 1.61%.
Turning to `Cc1cc(CN2CCCC2c2c(C)nn(C)c2Cl)on1` (centres undefined), the INHIBITION is recorded as -50.23%.
The result for `COc1ccc(-c2ccc(C(=O)NCCCC(N)=O)c(F)c2)c(F)c1` reads 53.81%.
The result for `Cc1cc(C(=O)N2CCCC2c2nc(O)cc(C(C)C)n2)on1` (centres undefined) reads 12.21%; that for `CC(C)OCCNC(=O)C1CCC(=O)N(C2CCCC2)C1` (centres undefined), 28.95%.
As for `Cc1cccc(C)c1OCC(=O)N1CCOCC1c1ncon1` (centres undefined), the INHIBITION was 29.54%.
Under `CCCN1C[C@@H]2CC[C@H]1CN(Cc1ccc(Cn3cccn3)cc1)C2` stands 75.43%; under `O=C1[C@H]2CN(Cc3ccc(F)cc3)C[C@H]2CN1c1cncnc1`, -20.89%; under `CCNc1cc2c(nn1)CCN(C(=O)C1Cc3ccccc3S1)C2` (centres undefined), 27.6%.
